High-throughput results as filed in PubChem.
TDP1 block – qHTS Assay for Inhibitors of Tyrosyl-DNA Phosphodiesterase (TDP1) | 0.28% of 350,000 active | recombinant TDP1, AlphaScreen DNA substrate cleavage | Potency, µM (top dose mostly 130 µM), for the others: top-dose activity change, negative = inhibition, most hits filed as inhibitors | AID 485290, 2010 | Tyrosyl-DNA phosphodiesterase 1 (Homo sapiens), Q9NUW8; also: % is scaled to controls: 0 for no effect and ±100 for the full control effect; nearly all actives have a fitted effect of over 40% in size
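Steps: enzyme plus compound, 15 min RT; add biotin/phosphotyrosine-FITC oligonucleotide (15 nM final), react 5 min; add donor/acceptor beads (10 ug/ml final), 10 min; read AlphaScreen. Tdp1 at 1 nM final.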
BAZ2B block – qHTS Assay for Inhibitors of BAZ2B. AlphaScreen BAZ2B-H3K14Ac peptide displacement. Potency, µM (top dose mostly 114 µM), for inactives: at the highest dose activity change, negative = inhibition, usual class: inhibitors. 4.4% of 360,000 active; also: % is scaled to controls: 0 for no effect and ±100 for the full control effect; nearly all actives have a fitted effect of over 60% in size
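In this displacement format the biotinylated H3(5-23) peptide acetylated at Lys14 serves as ligand at 50 nM, with BAZ2B at 50 nM in PBS pH 7.4 containing 0.01% Tween-20. Donor and acceptor beads are 10 ug/mL final.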
Sfp inh – qHTS Assay for Inhibitors of Bacillus subtilis Sfp phosphopantetheinyl transferase (PPTase). 4'-phosphopantetheinyl transferase ffp (Bacillus subtilis), Q9F4F7. Potency, µM, without a hit: largest response in the series, negative = inhibition, most hits filed as inhibitors. Biochemical Sfp PPTase activity, qHTS. 3.5% of 310,000 active;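 also: the enzyme is Sfp with the accession as filed and its product quenches rhodamine fluorescence; 0% = enzyme reaction without inhibitor and -100% = no enzyme wells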
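Step 1, compound plus 15 nM Sfp-PPTase, 15 min, room temperature. Step 2, add rhodamine-CoA (5 uM) and BHQ-2-YbbR (12.5 uM). Step 3, read 525/598 nm fluorescence at 0 and 30 min.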
G9a inh – qHTS Assay for Inhibitors of Histone Lysine Methyltransferase G9a; Histone-lysine N-methyltransferase EHMT2 (Homo sapiens), Q96KQ7; G9a H3K9 monomethylation, AlphaScreen, 2 h; Potency, µM (titrated, usually from 102 µM), for inactives: top-dose activity, negative = inhibition, most hits filed as inhibitors; 8.8% of 350,000 active; also: % is scaled to controls: 0 for no effect and ±100 for the full control effect; nearly all actives have a fitted effect of over 75% in size
Target sequence (Q96KQ7 913-1193 limits assumed): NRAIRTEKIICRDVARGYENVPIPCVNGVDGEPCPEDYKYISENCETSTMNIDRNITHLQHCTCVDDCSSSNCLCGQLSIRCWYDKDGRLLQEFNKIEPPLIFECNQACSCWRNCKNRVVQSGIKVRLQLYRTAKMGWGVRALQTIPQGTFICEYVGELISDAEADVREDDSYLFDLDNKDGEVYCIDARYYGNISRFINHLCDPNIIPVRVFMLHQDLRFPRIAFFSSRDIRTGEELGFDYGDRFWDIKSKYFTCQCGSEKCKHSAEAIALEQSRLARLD
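Signal arises when biotinylated H3K9 peptide, once monomethylated, bridges streptavidin donor and antibody-captured acceptor beads. Enzyme at 20 nM was preincubated 15 min with test compounds; peptide 500 nM and SAM 20 uM then reacted for 2 h.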
HP1b chromo inh – HTS for Inhibitors of HP1-beta Chromodomain Interactions with Methylated Histone Tails | Chromobox protein homolog 1 (Homo sapiens), P83916 | AlphaScreen HP1-beta / biotin-H3K9me3 peptide binding | Potency, µM (doses to about 114 µM), inactives show at the highest dose activity change, negative = inhibition, hits mostly inhibitors | 0.56% of 390,000 active; also: nearly all actives have a fitted effect of over 70% in size
Target sequence (P83916 whole entry, looked up): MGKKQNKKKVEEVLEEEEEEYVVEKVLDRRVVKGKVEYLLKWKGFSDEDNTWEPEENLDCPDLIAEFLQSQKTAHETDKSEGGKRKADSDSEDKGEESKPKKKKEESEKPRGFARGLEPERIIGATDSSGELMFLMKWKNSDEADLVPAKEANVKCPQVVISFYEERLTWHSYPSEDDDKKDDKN
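HP1-beta protein (50 nM final) preincubated 30 min at room temperature with biotinylated H3(1-18)K9me3 peptide (50 nM) in PBS pH 7.4, 0.01% Tween-20, then compound added for 30 min. AlphaScreen streptavidin donor/nickel chelate acceptor beads (10 ug/mL final), 30 min dark, luminescence read.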
JMJD2A Tudor – qHTS Assay for Inhibitors of JMJD2A-Tudor Domain. Lysine-specific demethylase 4A (Homo sapiens), O75164. AlphaScreen JMJD2A-Tudor / H3K4me3 peptide binding. Potency, µM (highest dose often 114 µM), without a hit: at the top dose activity change, negative = inhibition, usual class: inhibitors. 4.4% of 390,000 active; also: % is scaled to controls: 0 for no effect and ±100 for the full control effect; nearly all actives have a fitted effect of over 50% in size
* hit, by the source's call; ? = inconclusive; . = no result shown; [ ] = remark or other dose. Hits are enriched below; roughly 12% of the tested compounds scored in any of these assays. Calls follow the shape of the dose curve; as a rule, active = well fitted curve in the direction sought with a large enough effect; inconclusive = small, poorly fitted or top-dose-only effect, or another doubt; inactive = no such curve, though single readings can be large; an effect the other way counts as inactive or inconclusive. Potency is read from the fitted curve at half-maximal effect.

SMILES	TDP1 block	BAZ2B block	Sfp inh	G9a inh	HP1b chromo inh	JMJD2A Tudor
CC(Oc1ccc2c(=O)c(-c3ccc(Cl)cc3)c(C(F)(F)F)oc2c1)C(=O)O (configuration not stated)	4%	3%	18%	.	32%	-3%
O=C(c1cccc(F)c1)N1CCC[C@@]2(CCN(c3ncccn3)C2)C1	.	.	8%	0%[12.7 µM]	.	.
O=C(N/N=C/c1cccc([N+](=O)[O-])c1O)c1cccs1	2%	22µM*	22%	50µM*	3%	50µM*
O=C(CCCc1ccccc1)NCCS(=O)(=O)N1CCN(c2ccccc2F)CC1	-4%	-5%	.	6%[0.501 µM]	23%	-6%
N#Cc1ccc(/C=C/C(=O)c2cccnc2)cc1	8%	.	50µM*	25µM*	17%	-28%
Cc1cccc(-c2nnc(NC(=O)c3ccc(Cl)cc3)o2)c1	11%	9%	16%	8.9µM*	22%	-4%
C=CCS/C(N)=N\N=C\c1cc(Br)cc([N+](=O)[O-])c1O	6%	?	11%	50µM*	-9%	-36%
COc1ccc(C(=O)/C=C/c2cn(CC(O)CN(CC(C)C)CC(C)C)c3ccccc23)cc1OC (configuration not stated)	0%	-18%	.	-5%[59 µM]	29%	-34%
CCn1c(NCc2cccs2)nc2ccccc21	4%	3%	14%	-4%[12.7 µM]	19%	-15%
Cc1ccc(CS(=O)(=O)c2ncn[nH]2)cc1	1%	-19%	-16%	-34%	42%	1%
Cc1nc2ccccc2n1/N=C/c1ccc([N+](=O)[O-])s1	-1%	-33%	4%	50µM*	-23%	-19%
CCN(CC)S(=O)(=O)c1ccc2c(c1)N(CC(=O)Nc1ccc(F)cc1)C(=O)CO2	3%	-4%	.	-34%[59 µM]	8%	-14%
O=[N+]([O-])c1ccccc1N/N=C/c1c[nH]c2ccccc12	12%	10µM*	7%	?	13µM*	11µM*
COc1cc(NS(=O)(=O)c2cc(NC(C)=O)ccc2OC)c(OC)cc1NC(=O)c1ccccc1	.	.	.	.	-7%	-31%
O=c1c2cn[nH]c2[nH]c(=S)n1-c1ccccc1F	6%	?	-12%	8.9µM*	-14%	?
O=C(Nc1ccc(N2CCCCCC2)cc1)c1cccc(S(=O)(=O)N2CCOCC2)c1	10%	32µM*	.	1.8µM*	-45%	25µM*
O=[N+]([O-])c1ccc(N/N=C2/CCCCC2c2ccccn2)cc1 (configuration not stated)	7%	?	-15%	32µM*	-11%[57 µM]	16µM*
O=C(CCCn1c(=S)[nH]c2ccccc2c1=O)NCCSCc1ccccc1	3%	-16%	3%	25%[59 µM]	45%	-11%
CC(C)c1ccccc1-n1c(-c2cccnc2)n[nH]c1=S	0%	-20%	-12%	-36%[12.7 µM]	31%	10µM*
CCc1ccc2oc(-c3cc(NC(=O)c4cccnc4)cc(C)c3O)nc2c1	3%	-4%	.	13%[59 µM]	38%	-16%
CCN(CC(=O)Nc1ccccc1OC)C(=O)c1cccc(-n2cccc2)c1	9%	?	8%	45µM*	-13%	?
CCCC(C)c1nnc(NC(=O)CCS(=O)(=O)Cc2ccccc2)s1 (configuration not stated)	5%	-4%	50µM*	25µM*	-19%	-26%
Cc1ccc(S(=O)(=O)Nc2cc3c(cc2C#N)OCO3)cc1C(N)=O	0%[0.0935 µM]	2%	-9%	14%	39%	-7%
C=CCn1c(SC)nc2sc3c(c2c1=O)CCc1ccccc1-3	-3%	8%	-23%	?	71%	28%
CCN1C(=O)/C(=C\c2ccc(-c3ccc([N+](=O)[O-])cc3OC)o2)SC1=Nc1cccc(C(=O)O)c1	-3%	50µM*	25µM*	11µM*	28µM*	56µM*
SMILES	TDP1 block	BAZ2B block	Sfp inh	G9a inh	HP1b chromo inh	JMJD2A Tudor
O=C(CCCC(=O)c1ccccc1)NCCc1ccccc1	.	7%	15%	-5%	42%	-4%
Nc1cc(S(=O)(=O)Nc2ccccc2Cl)ccc1N1CCOCC1	-3%	4%	-5%	?	34%	-6%
CCc1ccc(CN(C)C(=O)C2CCC(=O)N(Cc3ccccn3)C2)cc1 (configuration not stated)	0%	3%	10%	.	41%	7%
CC1CCN(CCCCOc2cccc(Br)c2)CC1	4%	?	-43%	8.9µM*	?	1.8µM*
O=C(Nc1cccc(S(=O)(=O)Nc2ccc(Cl)cc2)c1)c1ccc(Cl)nc1	0%	-3%	11%	79µM*	45%	-25%
Cc1ccccc1OCC(=O)NN1CCN(C)CC1	4%	-4%	2%	-25%	13%	-11%
O=C(N/N=C/c1ccc([N+](=O)[O-])cc1)c1cccs1	.	-36%	-8%	50µM*	31%	-35%
COc1ccc(CCNS(=O)(=O)c2ccc(Br)s2)cc1	0%	-13%	14%	30%	62%	-6%
Cc1cccc(Cl)c1OCCN1CCCC1	11%	?	-2%	40µM*	-8%	4µM*
Cc1nnc(SCC(=O)N2CCN(c3ccccc3F)CC2)n1C1CC1	4%	10%	.	1%	24%	2%
CCN(CC)CCOc1ccccc1C(C)=O	-8%	50µM*	-15%	11µM*	?	18µM*
